Screening data deposited in PubChem BioAssay by Milwaukee Institute for Drug Discovery.
Cy5 interf NS3h: Cy5 fluorescence quenchers or enhancers, artefact control for HCV NS3 helicase inhibitor project, biochemical, ChemBridge library, Cy5 readout; AID 720488, 2013; fluorescence interference ratio at 100 µM; 16,000 compounds, 6% hits; Cy5-dT15 DNA with NS3h, fluorescence interference; actives lie on both sides; signal over control mean, under 1 quenches;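 active means compound fluorescence over control fluorescence at most 0.8, a quencher, or at least a set upper limit, an enhancer; inactive means ratio between 0.8 and the set upper limit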
HCV NS3h FP: HCV NS3 helicase inhibitors, primary screen, biochemical, fluorescence polarization, ChemBridge library | inhibition, % at 100 µM | Hepatitis C virus NS3 helicase | NS3h Cy5-dT15 DNA binding | 16,000 compounds, 1.6% hits;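 active means inhibition above the average over every tested compound plus 3 SD, cut at about 40% in these data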
Hits are given with their value. An excerpt weighted towards active compounds, which were near 6.8% of everything screened.

For COc1ccc(-c2nnc(Nc3ccc(C)cc3)c3ccccc23)cc1 the results were Cy5 interf NS3h inactive and HCV NS3h FP inactive.
`C=CCNC(=O)CN(c1cc(Cl)cc(Cl)c1)S(C)(=O)=O` gave Cy5 interf NS3h 1.2 and HCV NS3h FP inactive.
For CCN(CC)C(=S)SCC(=O)Nc1cc(C)ccc1C the results were Cy5 interf NS3h inactive and HCV NS3h FP inactive.
`O=C(/C=C1/Nc2ccccc2NC1=O)Nc1cccc(C(F)(F)F)c1` gave Cy5 interf NS3h inactive and HCV NS3h FP inactive.
Screening COc1cccc(OCCNS(=O)(=O)c2ccc3ccccc3c2)c1 returned Cy5 interf NS3h inactive and HCV NS3h FP inactive.
Screening COc1ccc([N+](=O)[O-])cc1-c1ccc(/C=C2\C(=O)NC(=O)N(c3ccc(Cl)cc3)C2=O)o1 returned Cy5 interf NS3h inactive and HCV NS3h FP inactive.
O=C1NC(=O)C(=Cc2ccccc2OCc2ccc(F)cc2)C(=O)N1 was read as Cy5 interf NS3h inactive and HCV NS3h FP inactive.
CS(=O)(=O)N(Cc1ccc(C(=O)NCCSc2ccccn2)cc1)c1ccccc1 was read as Cy5 interf NS3h inactive and HCV NS3h FP inactive.
`CCOc1ccc(NC(=O)CSc2nc3ccccc3[nH]2)cc1` gave Cy5 interf NS3h inactive and HCV NS3h FP inactive.
For CCCN1C(=O)c2ccccc2NC1c1cccc(F)c1 (stereo unspecified) the results were Cy5 interf NS3h inactive and HCV NS3h FP inactive.
`CC(Sc1nnc(-c2cccnc2)o1)C(=O)c1ccccc1` (stereo unspecified) gave Cy5 interf NS3h inactive and HCV NS3h FP inactive.
Screening O=C(Cc1ccccc1)NC(c1ccco1)c1c(O)ccc2ccccc12 (stereo unspecified) returned Cy5 interf NS3h 0.59 and HCV NS3h FP inactive.
COc1ccccc1N1CCN(C(=O)c2c(Cl)cccc2Cl)CC1 was read as Cy5 interf NS3h inactive and HCV NS3h FP inactive.
For O=C(O)/C=C/c1cccc(NS(=O)(=O)c2ccccc2)c1 the results were Cy5 interf NS3h inactive and HCV NS3h FP inactive.
O=C1/C(=C/c2ccc(I)o2)SC(=S)N1Cc1ccccc1 was read as Cy5 interf NS3h 0.66 and HCV NS3h FP inactive.
For CCOC(=O)CCC(=O)Nc1cc(-c2ccc(F)cc2)[nH]n1 the results were Cy5 interf NS3h inactive and HCV NS3h FP inactive.
Cc1ccc(NC(=O)C(=O)NCCN2CCN(S(C)(=O)=O)CC2)cc1 was read as Cy5 interf NS3h inactive and HCV NS3h FP inactive.
`CC1=NN(C(=O)c2ccc([N+](=O)[O-])cc2)C(O)(c2ccc(Cl)cc2)C1` (stereo unspecified) gave Cy5 interf NS3h inactive and HCV NS3h FP inactive.
For NC(=O)COc1ccc(/C=c2/sc3n(c2=O)CCCN=3)cc1 the results were Cy5 interf NS3h 1.2 and HCV NS3h FP inactive.
Screening O=C(c1cc2n(n1)C(C(F)(F)F)CC(c1cccs1)N2)N1CCN(C(c2ccccc2)c2ccccc2)CC1 (stereo unspecified) returned Cy5 interf NS3h inactive and HCV NS3h FP inactive.
`COC(=O)CN(c1ccccc1)S(=O)(=O)c1ccccc1[N+](=O)[O-]` gave Cy5 interf NS3h inactive and HCV NS3h FP inactive.
Screening COc1ccc(-n2c(=S)[nH]c3sc4c(c3c2=O)CCCCC4)cc1 returned Cy5 interf NS3h inactive and HCV NS3h FP inactive.
`CC(=O)Nc1ccc(NC(=O)c2ccc(N3C(=O)c4ccc(C(=O)Nc5ccc(NC(C)=O)cc5)cc4C3=O)cc2)cc1` gave Cy5 interf NS3h 0.77 and HCV NS3h FP inactive.
Screening CCOc1ccc(CN2CCN(S(C)(=O)=O)CC2)cc1 returned Cy5 interf NS3h 0.71 and HCV NS3h FP inactive.
Screening COC(=O)C1=C(C(=O)OC)SC(=C2C(=S)C(C)(C)N(C(=O)c3cccc([N+](=O)[O-])c3)c3ccc(OC)cc32)S1 returned Cy5 interf NS3h 0.53 and HCV NS3h FP inactive.
For Clc1cccc(Nc2nc3c(s2)CCCC3)c1 the results were Cy5 interf NS3h 0.76 and HCV NS3h FP inactive.
For CCOc1ccc(NC(=O)CSc2nnc(-c3ccc(OC)cc3)o2)cc1 the results were Cy5 interf NS3h 0.74 and HCV NS3h FP inactive.
`CC(=O)N/C(=C\c1cccc([N+](=O)[O-])c1)C(=O)NC(C)C` gave Cy5 interf NS3h inactive and HCV NS3h FP inactive.
Screening CCC1C(=O)N=C(SCC(=O)Nc2ccccn2)NC1=O (stereo unspecified) returned Cy5 interf NS3h inactive and HCV NS3h FP inactive.
For CCN1C(=O)/C(=C/c2cccc(OC(=O)c3ccccc3I)c2)SC1=S the results were Cy5 interf NS3h 0.74 and HCV NS3h FP inactive.
Screening C/C(=N/NC(=O)COc1ccc(Cl)cc1[N+](=O)[O-])c1cccs1 returned Cy5 interf NS3h inactive and HCV NS3h FP inactive.
Screening Cc1ccc(C(=O)NC(NC(=S)Nc2cccc3ccccc23)C(Cl)(Cl)Cl)cc1 (stereo unspecified) returned Cy5 interf NS3h 0.71 and HCV NS3h FP inactive.
Screening Cc1ccccc1OCC(=O)Nc1cc(Sc2ccccc2)cc([N+](=O)[O-])c1 returned Cy5 interf NS3h inactive and HCV NS3h FP inactive.
COc1cc(/C=N\N2C(=O)CSC2=S)cc(Cl)c1OCCOc1ccc(Br)cc1 was read as Cy5 interf NS3h inactive and HCV NS3h FP inactive.
O=c1/c(=C/c2ccccc2OS(=O)(=O)c2ccccc2[N+](=O)[O-])sc2nc3ccccc3n12 was read as Cy5 interf NS3h inactive and HCV NS3h FP inactive.
